This is an account of results in PubChem BioAssay (NCATS).

Molecules are shown by their SMILES. Where “and” joins values, the source holds several entries; their conditions need not be identical. Equal values may be shown once. Records with an inconclusive call do not appear. Calls of active or inactive are those of the source. Calls come from the whole dose curve; as a rule, active = well fitted inhibition curve with a large enough effect in the main read-out, with a control signal flat (not every such curve was filed as active); inconclusive = small, poorly fitted or top-dose-only effect, or effect the other way, or a change in a side signal; inactive = no such curve, though single readings can be large or run the other way.
Potency is the fitted concentration of half-maximal effect.

This assay is described as follows: Nrf2 qHTS screen for inhibitors: Validation (AID 493153). As to conditions: A549 ARE-Fluc reporter, 18-24 h; Potency: luciferase luminescence; viability change: measured here: cytotoxicity max response; luciferase luminescence, at 46.1 µM (top of the series). An excerpt:
NIH Molecular Libraries Probe Production Network [MLPCN] NIH Chemical Genomics Center [NCGC] MLPCN Grant: R03-MH092170-01 Assay Provider: Shyam Biswal, Johns Hopkins University Assay Overview: Nrf2 is a transcription factor that maintains cellular redox homoestasis and protects cells from xenobiotics. Nrf2 binds to the antioxidant response element (ARE) to induce gene expression of a broad spectrum of genes that encode for antioxidants. […] Finding a small molecule that act as an inhibitor of Nrf2 function would represent a novel therapeutic target that could lead to improvement in survival of patients undergoing chemo- and/or radio- therapy. 1. Shibata, T., et al., Genetic Alteration of Keap1 Confers Constitutive Nrf2 Activation and Resistance to Chemotherapy in Gallbladder Cancer. Gastroenterology, 2008. 2. Sjoblom, T., et al., The consensus coding sequences of human breast and colorectal cancers. Science, 2006. 314(5797): p. 268-74.
Assay Protocol Summary: A concentration-response assay was performed with A549 ARE_Fluc cells which are suspended in 5% FBS OPTI-MEM. Five uL were dispensed into 1536-well white TC-treated plate using the Kalypsys dispenser to achieve a density of 5000 cells/well in all columns except column 1. The plate is incubated at 37deg C at 5% CO2 for 2 hours before 23 nL of compounds are added with the Kalypsys pin tool equipped with a 1,536-pin array containing 10-nL slotted pins (FP1S10, 0.457-mm diameter, 50.8 mm long; V&P Scientific). The control compounds Budesonide and Staurosporine are both added at a concentration of 2mM and Budesonide is also added as a 1:10 titration, starting at 200uM, to achieve dose-response. After an 18-24 hour incubation at 37deg C at 5% CO2, 5ul of medium is added to column 1. Afterwards 1ul of 5x of CellTiter-Fluor (Promega) is added to every well. The plate is then incubated at 37deg C at 5% CO2 for 30 minutes before they are read on the ViewLux (Perkin Elmer) for a fluorescent read Ex=405(10)/Em=525(10) for a 3 second exposure, 2x binning, and high gain. Then 3 uL of 3x BugLite is dispensed into all wells and the plate is incubated at ambient room temperature for 15 minutes. Afterwards another ViewLux read is performed using the clear filter to get a luminescent read with the settings of 40 second exposure, 2x binning, and high gain. Cytotoxicity is assessed through the first fluorescent read and then biochemical activity against Nrf2 is measured in the luminescent read.
Take `COc1cc2nc(N3CCN(C(=O)c4ccco4)CC3)nc(N)c2cc1OC`: the Potency entry is “inactive” and the viability change was -4.77%.

As for `CN(Cc1cnc2nc(N)nc(N)c2n1)c1ccc(C(=O)N[C@@H](CCC(=O)O)C(=O)O)cc1`, the Potency is 580 nM (active) and the viability change was -0.856%.

For `CC(C)NCC(O)COc1ccc(CCOCC2CC2)cc1` (stereo not given), the viability change is -1.98% and the Potency result was “inactive”.

In the case of `O=C1Cc2cc(CCN3CCN(c4nsc5ccccc45)CC3)c(Cl)cc2N1`, the viability change was -17.6% and the Potency result is “inactive”.

As to `NC(CO)C(=O)NNCc1ccc(O)c(O)c1O` (stereo not given), the Potency entry was “inactive” and the viability change is -7.62%.

For `CC(C)NCC(O)c1ccc(O)c(O)c1` (stereo not given), the Potency result was “inactive” and the viability change is -5.16%.

As for `CCN1CCCC1CNC(=O)c1cc(S(=O)(=O)CC)c(N)cc1OC` (stereo not given), the viability change stood at 7.74% and the Potency result is “inactive”.

Regarding `O=c1c(-c2ccc(O)cc2)coc2cc(O)cc(O)c12`, the Potency result is “inactive” and the viability change is -6.66%.

As to `CCCCc1oc2ccccc2c1C(=O)c1cc(I)c(OCCN(CC)CC)c(I)c1`, the viability change is 8.23% and the Potency result is “inactive”.

Regarding `CCC1(c2ccccc2)C(=O)NCNC1=O`, the viability change was 0.001% and the Potency result was “inactive”.

Take `OCCN1CCN(CCCN2c3ccccc3Sc3ccc(C(F)(F)F)cc32)CC1`: the Potency entry is “inactive” and the viability change amounted to 1.55%.

Regarding `CN1C2CCC1CC(OC(=O)C(CO)c1ccccc1)C2` (stereo not given), the Potency result was “inactive”; the viability change was 0.769% and 1.89%.

`COc1ccc(C2CNC(=O)C2)cc1OC1CCCC1` (stereo not given): the viability change worked out at 3.91% and the Potency entry is “inactive”.

Consider `O=C(CCCN1CCC(O)(c2ccc(Cl)cc2)CC1)c1ccc(F)cc1`, for which the Potency entry is “inactive” and the viability change turned out to be 2.46%.

`COc1nc(C)nc(Cl)c1NC1=NCCN1`: the Potency result was “inactive” and the viability change was found to be 4.38%.

As for `CC[N+](CC)(CC)CCOc1cccc(OCC[N+](CC)(CC)CC)c1OCC[N+](CC)(CC)CC`, the viability change came out at 5.55% and the Potency result is “inactive”.

Consider `CN1CCN(C2=Nc3cc(Cl)ccc3Nc3ccccc32)CC1`, for which the Potency entry was “inactive” and the viability change was -10.5%.

In the case of `CN1CCC(=C2c3ccccc3C=Cc3ccccc32)CC1`, the Potency entry is “inactive” and the viability change worked out at 17%.

Take `Clc1ccc2nsnc2c1NC1=NCCN1`: the Potency entry is “inactive” and the viability change was -2.06%.

As for `Cc1ccc(C(=O)Nc2ccc(S(=O)(=O)O)c3cc(S(=O)(=O)O)cc(S(=O)(=O)O)c23)cc1NC(=O)c1cccc(NC(=O)Nc2cccc(C(=O)Nc3cc(C(=O)Nc4ccc(S(=O)(=O)O)c5cc(S(=O)(=O)O)cc(S(=O)(=O)O)c45)ccc3C)c2)c1`, the viability change is -15.2% and the Potency result is “inactive”.
